Reference: PubChem BioAssay (NCI)
Compounds without any hit were thinned out: in the full panel of roughly 79,000, 15% have a hit. Cut-off read from the data, not from the text of the source: active = growth inhibition above about 70%; inactive = the rest.

Experiments:
[1] = NCI Yeast Anticancer Drug Screen. Data for the rad50 strain (AID 155);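 note: 0% = growth of vehicle-only cultures of the same strain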; conditions: S. cerevisiae rad50 strain growth inhibition; at 50.0 µM; stronger effect = higher value
Outline: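 Genetically altered yeast (DNA repair pathway); compound treatment; growth inhibition vs vehicle ctrl.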

[2] = NCI Yeast Anticancer Drug Screen. Data for the mec2-1 strain (AID 157); conditions: S. cerevisiae mec2-1 strain, at 50.0 µM, stronger effect = higher value
Outline: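 Cells of the genetically defined mec2-1 yeast strain are incubated with test compound. Inhibition of growth is calculated against vehicle-treated controls.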

[3] = NCI Yeast Anticancer Drug Screen. Data for the sgs1 mgt1 strain (AID 161);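 note: 0% = growth of cultures given vehicle only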; conditions: S. cerevisiae sgs1 mgt1 strain, at 50.0 µM, stronger effect = higher value
Outline: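 Genetically altered yeast, compound exposure, growth inhibition relative to vehicle.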

[4] = NCI Yeast Anticancer Drug Screen. Data for the cln2 rad14 strain (AID 165);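 note: 0% = growth equal to vehicle treated cultures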; conditions: S. cerevisiae cln2 rad14 strain, at 50.0 µM, stronger effect = higher value
Outline: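 The screen exposed genetically defined yeast (cln2 rad14) to test compounds and scored growth inhibition relative to vehicle-treated controls.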

[5] = NCI Yeast Anticancer Drug Screen. Data for the bub3 strain (AID 167); conditions: S. cerevisiae bub3 mutant strain, at 50.0 µM, stronger effect = higher value
Outline: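 Yeast carrying a defined mutation is treated with each compound, and growth is compared with that of vehicle-exposed cells to give inhibition.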

[6] = NCI Yeast Anticancer Drug Screen. Data for the mlh1 rad18 strain (AID 175); conditions: S. cerevisiae mlh1 rad18 strain growth inhibition; at 50.0 µM; stronger effect = higher value
Outline: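 Compound-treated yeast growth, normalised to vehicle controls. Strain bears defined DNA repair mutations.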

Measured: growth inhibition

CCCC(O)c1ccccc1C (stereo unspecified)
inactive: [1] 17.6% | [2] 13.9% | [3] 1.4% | [4] -17.2% | [5] 4.6% | [6] 12.1%

Clc1ccc2c(c1)[nH]c1c2nc2sccn21
inactive: [1] -7.25% | [2] -14.7% | [3] -0.3% | [4] 1.15% | [5] -12.9% | [6] -10.1%

O=c1c(Cc2ccccc2)coc2ccccc12
inactive: [1] 30.6% | [2] 14.6% | [3] 21.4% | [4] -14.2% | [5] 27.5% | [6] -1.5%

CCc1ccc2ccccc2c1N
inactive: [1] 20.6% | [2] 8.05% | [3] 6.1% | [4] -1.65% | [5] -0.3% | [6] 15.1%

O=C1c2ccccc2-c2ccc(I)cc21
inactive: [1] 5.15% | [2] -1.7% | [3] 2.25% | [4] -17.6% | [5] 8.45% | [6] 26.2%

O=C(Nc1ccccc1[N+](=O)[O-])Oc1ccc(-c2ccccc2)cc1
inactive: [1] 9.05% | [2] 5.75% | [3] 9.05% | [4] -7.65% | [5] 46.4% | [6] -28.9%

CCCCOc1ccc(C(=O)C(C(c2ccccc2)N2CCOCC2)N2CCOCC2)cc1 (stereo unspecified)
inactive: [1] -7.8% | [2] -4.85% | [3] -9.4% | [4] -6.8% | [5] -12.2% | [6] 9.2%

CC(C)(C)c1ccc(OCCCCl)c(CCl)c1
inactive: [1] 23.4% | [2] 2.75% | [3] 10.1% | [4] 7.65% | [5] 52% | [6] 12.6%

CC1(C)OC2C3COc4nc5c(N)ncnc5n4C(O3)C2O1 (stereo unspecified)
inactive: [1] -6% | [2] -5.2% | [3] -8.85% | [4] -5.05% | [5] -8.1% | [6] -9.9%

CC1(C)CN(CCC#N)C(c2ccc([N+](=O)[O-])cc2)O1 (stereo unspecified)
inactive: [1] 2.95% | [2] 3.3% | [3] 8.1% | [4] -9.4% | [5] 14% | [6] -14.8%

N#CCCN(c1ccc(C=O)cc1)S(=O)(=O)c1ccccc1
inactive: [1] -0.1% | [2] -13% | [3] -1.75% | [4] 5.75% | [5] -13.4% | [6] -15.7%

O=C(Nc1ccc(F)c([N+](=O)[O-])c1)Nc1cc(C(F)(F)F)ccc1Cl
inactive: [1] 9.4% | [2] 1% | [3] 0.55% | [4] -0.4% | [5] -4.65% | [6] 24.2%

COc1ccc(NC2=CC(=O)c3ccccc3C2=O)cc1
inactive: [1] 0.4% | [2] 5.55% | [3] 4.1% | [4] -35% | [5] 18.2% | [6] -7.1%

NC(N)=NS(=O)(=O)c1ccc(N2C(=O)CC3(CCCC3)C2=O)cc1
inactive: [1] 10.8% | [2] -2.25% | [3] -16.8% | [4] 17.6% | [5] 13.4% | [6] 6.75%

Cc1oc2ccccc2c(=O)c1CO
inactive: [1] -12.6% | [2] 13.2% | [3] 2% | [4] -9.85% | [5] -11.1% | [6] -12.2%

O=C(O)CCN1CCSC1=O
inactive: [1] 7.15% | [2] 12.6% | [3] -4.3% | [4] 3.75% | [5] 2.35% | [6] 1.8%

CCn1nc(C)c2c1C(=O)NCC(=O)N2
inactive: [1] -34.1% | [2] -44.6% | [3] -26.9% | [4] -10.4% | [5] -17.6% | [6] -2.3%

CC(C#N)NCc1ccc(C(C)NC(C)C#N)cc1 (stereo unspecified)
inactive: [1] 4.5% | [2] 2.15% | [3] -43.8% | [4] -26.1% | [5] -10.8% | [6] -15.7%

CC(C)NC(=O)CS(=O)(=O)c1ccc(N)cc1
inactive: [1] -2.3% | [2] -11.8% | [3] 2.1% | [4] -0.3% | [5] 30% | [6] 7.7%

O=C1N(CCN2CCC3(CC2)OCCO3)CCN1c1cc(Cl)cc(Cl)c1
inactive: [1] 56.9% | [2] 25.4% | [3] 51% | [4] 34.3% | [5] 24.6% | [6] 37.8%

CC(C)(Cl)C1CCC(CC(Cl)(Cl)Cl)CC1 (stereo unspecified)
inactive: [1] 5.3% | [2] -16.4% | [3] 0.6% | [4] -26.9% | [5] 11.9% | [6] 9.75%
